Screens as filed in PubChem BioAssay.
TWEAK Fn14 block – inhibitors of TWEAK-Fn14 interaction signaling; 2% of 360,000 active; inhibition, % at 10 µM; TWEAK-stimulated Fn14 reporter cells, luciferase luminescence, 8 h; in the data active = inhibition above about 50%
MITF act – increases MITF-driven TRPM1 promoter luciferase signal; SK-MEL-5 TRPM1-promoter luciferase, 24 h; % of positive control, neutral wells = 0; activation, % at 12.5 µM; 0.75% of 300,000 active; AID 588334;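 active = mean activation of at least 80% with every replicate also reaching 80%; inconclusive = mean reaches 80% but some replicate falls short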;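 note: 0% = neutral control wells and 100% = parthenolide positive control wells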
TRPM1 prom inh – reduces MITF-dependent TRPM1 promoter luciferase signal. SK-MEL-5 TRPM1 promoter luciferase, 24 h. inhibition, % at 12.5 µM. 0.83% of 330,000 active;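 active = mean inhibition across replicates of 60% or more, whatever share of single replicates reaches that level; inconclusive = some that reach 60%, reason not given; inactive = mean inhibition across replicates below 60%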
EBV LMP1 NFkB – reduces LMP1-driven NF-kappaB luciferase signal | inhibition, % at 12.5 µM | LMP1-induced NF-kappaB luciferase reporter cells, luminescence | 0.69% of 350,000 active | AID 504558; in the data active = inhibition above about 41%; inconclusive = no clear call, values can overlap the other calls;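 note: 0% = neutral control wells and 100% = reference inhibitor control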
TROY signal inh – inhibitors of TROY-dependent NF-kB signaling | Q293 LMP1-TROYcd NF-kB luciferase reporter, 4 h | inhibition, % at 10 µM | 0.98% of 360,000 active;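 active = compounds whose plate-normalised and pattern-corrected inhibition of the luciferase reporter signal at the single screening dose is 50% or more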
LGR2 inh – Drosophila LGR2 receptor signaling inhibition; HEK293 LGR2, CRE-luciferase, bursicon-stimulated, 4 h; inhibition, % at 9.99 µM; 0.35% of 380,000 active;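 active = drop in luminescence signal, shown as inhibition above about 50% in the replicate tests, limit read from the data, passing the limit was not always enough; inconclusive = probably only some replicates passing the limit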;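 note: agonist challenge used bursicon conditioned medium at about half maximal strength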
Starred values were filed as active, the others as inactive; i = inactive; ? = inconclusive; . = no result given. Hits are enriched below; roughly 3% of the tested compounds scored in any of these assays.

SMILES	TWEAK Fn14 block	MITF act	TRPM1 prom inh	EBV LMP1 NFkB	TROY signal inh	LGR2 inh
O=C(NCc1ccc(Cl)cc1)c1cnn2ccccc12	8	96*	-101	-11	-52	-56
O=C(OCc1nnc(-c2ccccc2)o1)c1cc2ccccc2cc1O	-6	5	-2	-4	-12	-7
CC(C)c1cccc(-c2ccc3c(c2)S(=O)(=O)c2cccc(C(=O)NCc4ccccc4)c2C3=O)c1	-50	-7	12	3	15	-42
CCOC(=O)Cc1csc(N/N=C\c2ccc(N(C)C)cc2)n1	73*	11	-12	81*	45	2
Cc1ccc(-c2nn(-c3ccccc3)cc2CO)cc1	-3	69	-63	0	-38	-39
CCC(=O)N1CCN(c2ccc(NC(=S)NC(=O)c3cc4ccccc4o3)cc2)CC1	18	8	-5	5	61*	10
Cc1cc(NC(=O)CSc2ccccn2)cc(NC(=O)CSc2ccccn2)c1	-12	8	-13	0	-7	-35
COc1ccccc1Sc1nc(-c2ccccn2)ncc1OC	-23	-34	34	9	4	7
Cc1noc(C)c1NC(=O)N[C@@H]1C=C[C@H](CC(=O)NCCCN(C)C)O[C@@H]1CO	.	.	.	.	.	6
O=c1cc(-c2ccc(O)c(-c3c(O)cc(O)c4c(=O)cc(-c5ccc(O)cc5)oc34)c2)oc2cc(O)cc(O)c12	13	3	-2	-27	30	20
O=C(NCC[C@H]1CC[C@H](NS(=O)(=O)Cc2ccccc2)[C@H](CO)O1)C1CC1	.	.	.	.	.	-7
COc1cccc(CN2CCC3(CC2)CN(C(=O)C2CC2)[C@H](CO)c2c3c3ccc(OC)cc3n2C)c1	.	.	.	.	.	-14
Cc1ccc(Nc2nc(CSc3nnnn3C)cs2)cc1	63*	75	-75	-35	33	.
CCOC(=O)COc1ccc(Br)cc1/C=C/c1[nH]c(=O)[nH]c(=O)c1[N+](=O)[O-]	62*	3	-3	-1	24	24
O=C(NCC1CCCCC1)[C@@H]1[C@@H](CO)[C@@H]2Cn3c(ccc(-c4ccncc4)c3=O)[C@H]1N2	.	.	.	.	.	1
Cc1cccc(NC(=O)c2ccc(Cl)c(S(=O)(=O)N3CCCC3)c2)n1	-12	20	-20	-5	-14	-21
CO[C@@H]1CN(C)C(=O)c2ccc(NC(=O)c3ccno3)cc2OC[C@@H](C)NC[C@@H]1C	.	.	.	.	.	5
N#C/C(=C\c1ccc(O)c(O)c1)C(=O)c1ccc(O)c(O)c1	63*	3	-5	2	16	-1
O=S(=O)(NCC(c1ccccc1)N1CCC(O)CC1)c1ccc(Cl)cc1 (stereo not given)	-1	-6	5	-2	7	13
O=C(NCCOc1ccccc1)c1ccc2c(c1)OCO2	94*	-56	59	66*	63*	.
O=C1c2cc([N+](=O)[O-])ccc2-c2cc(Br)c(N=C(NO)C(F)(F)F)cc21	-63	-15	17	-3	79*	13
CN(CCCC(=O)N1CCCC(C(N)=O)C1)S(=O)(=O)c1ccc(F)cc1 (stereo not given)	68*	4	-2	2	-7	-2
CCCc1cn(CC[C@@H]2CC[C@@H](NC(=O)CCN3CCCCC3)[C@@H](CO)O2)nn1	.	.	.	.	.	-7
O=C(Nc1cc(Oc2ccc(Cl)cc2)cc([N+](=O)[O-])c1)c1ccco1	57*	19	-21	4	57*	-3
Nc1ncnc2c(C3OC(CO)C(O)C3O)scc12 (stereo not given)	100*	.	83*	71*	65*	98*
SMILES	TWEAK Fn14 block	MITF act	TRPM1 prom inh	EBV LMP1 NFkB	TROY signal inh	LGR2 inh
O=C(c1ccccc1)N1C[C@@H]2[C@H](c3ccccc31)[C@H](CO)N2C(=O)CN1CCOCC1	.	.	.	.	.	-8
Cc1ccc2[nH]c(CNC(=O)C3CCCCC3)cc2c1	72*	-17	20	-8	53*	-16
CC(C)(C)C1CCc2c(sc3c2C(=O)NC(c2ccco2)N3)C1 (stereo not given)	14	95*	-94	-24	-5	-67
CCc1ccc(/C=C/C(=O)C2C(=O)c3ccccc3C2=O)cc1	1	16	-10	51*	-44	62*
O=C(Nc1nc2ccc(F)cc2s1)C1=COCCO1	85*	-25	19	51*	36	63*
Cc1cc2occ(CC(=O)NCc3cccs3)c2cc1C(C)C	9	1	1	0	12	.
COCC(=O)N1CC2(C1)[C@H](c1ccccc1)[C@@H](CO)N2C(=O)c1ccncc1	.	.	.	.	.	16
CCCNC(=O)N1CC2(CCN(C(=O)CN(C)C)CC2)c2c(n(C)c3cc(OC)ccc23)[C@@H]1CO	.	.	.	.	.	-9
COc1ccc(C2=CSC3=NCCN23)cc1Cl	-14	.	6	1	0	-6
Cc1cc(N=Cc2c(O)n(-c3ccc4c(c3)OCO4)c(=O)c3ccccc23)ccn1	-3	-73	75*	-2	-19	.
CO[C@@H]1CN(C)C(=O)c2ccc(NC(=O)c3ccno3)cc2OC[C@H](C)NC[C@H]1C	.	.	.	.	.	-1
O=C(Nc1ncc(Br)s1)C(Cc1ccccc1)n1cccc1 (stereo not given)	4	6	-18	91*	12	-13
C[C@@H]1CN([C@H](C)CO)C(=O)c2cc(-c3cccc(F)c3)cnc2O[C@@H]1CN(C)Cc1cccnc1	.	.	.	.	.	-2
CCOC(=O)C(C(=O)OCC)c1cc(Br)c2noc3c2c1C(=O)c1ccccc1-3	20	-95	95*	10	11	.
c1ccc2c(c1)CCN(c1nc3cc4c(cc3s1)OCCO4)C2	103*	-55	56	25	75*	.
COc1cc2c3nnc(-c4ccc(F)cc4)c-3cn(Cc3ccc(C)cc3)c2cc1OC	i	-84	85*	-40	-18	-17
COCc1cn(CC[C@@H]2CC[C@@H](NC(=O)Nc3c(C)noc3C)[C@H](CO)O2)nn1	.	.	.	.	.	24
CC(C)CC#Cc1ccc2c(c1)O[C@@H](CN(C)C(=O)Cc1ccccn1)[C@@H](C)CN([C@@H](C)CO)S2(=O)=O	.	.	.	.	.	-7
Cc1ccc(-c2cnc3c(c2)C(=O)N([C@H](C)CO)C[C@H](C)[C@H](CN(C)C(=O)Cc2ccccc2)O3)cc1	.	.	.	.	.	-6
C=CCC[C@H](Cc1ccc(F)cc1)C(=O)OC[C@H](Cc1c[nH]c2ccccc12)NC(=O)[C@H](CC=C)CC(=O)N(CCO)Cc1ccccc1	57*	-13	13	1	33	33
N#Cc1ccccc1NC(=O)c1ccc2c(Cl)c3c(nc2c1)CCCC3	1	61	-54	-51	-58	-50
COC(=O)c1sccc1NC(=O)CSc1ccccc1NS(=O)(=O)c1ccc(Br)cc1	53*	-5	3	2	52*	.
Cc1ccc(NC(=O)c2nnn(-c3ccc4c(c3)OCCO4)c2N)cc1	1	99*	-100	-19	-14	-58
